The structures appear in SMILES notation. Results filed as inconclusive are left out. The source made the active and inactive calls. The call rests on the fitted dose curve. Non-standard residues stand in square brackets, D forms with d. Residues, ends and D or L forms follow the SMILES beside them. *: point of attachment. Sta = CC(C)C[C@H](N)[C@@H](O)CC(=O)O; Isovaleryl = CC(C)CC(=O)*

A short description of the experiment: qHTS assay for small molecule disruptors of the mitochondrial membrane potential - cell viability (AID 720634).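 Further: human HepG2 liver cancer cells; nearly all actives have a fitted effect of over 20% in size.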 The conditions noted are these: HepG2 viability, ATP luminescence (CellTiter-Glo), 1 h; series mostly up to 83.2 µM. The text has this: U.S. Tox21 Program National Center for Advancing Translational Sciences [NCATS] NIH Chemical Genomics Center [NCGC] U.S. Environmental Protection Agency [EPA] National Institutes of Environmental Health Sciences [NIEHS] National Toxicology Program [NTP] U.S. Food and Drug Administration [FDA] Tox21 Assay Overview: Mitochondrial membrane potential (MMP), one of the parameters for mitochondrial function, is generated by mitochondrial electron transport chain that creates an electrochemical gradient by a series of redox reactions. This gradient drives the synthesis of ATP, a crucial molecule for various cellular processes. Measuring MMP in living cells is commonly used to assess the effect of chemicals on mitochondrial function; decreases in MMP can be detected using lipophilic cationic fluorescent dyes. […] The dye accumulates in the mitochondria of healthy cells as aggregates, with red fluorescence. The mitochondrial potential decreases and the dye could not accumulate in the mitochondria and remains in the cytoplasm in monomers, with green fluorescence. In addition to the mitochondrial potential assay, these cells were also used to test the cytotoxicity by determining the cell viability in the culture based on the quantitation of ATP present. The cytotoxicity was measured in the same assay well of MMP assay.
Tox21 Assay Protocol Summary: 2,000 HepG2 cells in 5 uL/well were dispensed into black, clear-bottom 1536-well plates using a Multidrop Combi (Thermo Scientific) dispenser. The assay plates were incubated for an overnight at 37 C to allow cells to attach to the wells, followed by the transfer of 23 nL compound or DMSO vehicle by a pin tool (Kalypsys). The plates were incubated for 1 hr at 37 C and 5% CO2, followed by the addition of 5 uL of 2X m-MPI dye into each well using Flying Reagent Dispenser (Aurora Discovery) and then CellTiter-Glo reagent was added at 4 uL/well and incubated 30 min at room temperature. Then luminescence intensity was quantified on a ViewLux CCD-based plate reader.
On the technique in general: Quantitative high-throughput screening tests each substance at several concentrations.
For the compound `COC(=O)C(c1ccccc1Cl)N1CCc2sccc2C1` (stereo not given), the compound was called inactive.

As for `CCCOc1ccc(C(=O)OCCN(CC)CC)cc1N`, the outcome was inactive.

Consider `CC(C)(Sc1cc(C(C)(C)C)c(O)c(C(C)(C)C)c1)Sc1cc(C(C)(C)C)c(O)c(C(C)(C)C)c1`, for which the compound was classed as inactive. The same measure for `O=Cc1ccc(C(=O)O)cc1`: “inactive”; for `CC(C)(C)C(=O)NCCCC(=O)O`: “inactive”.

Take `NC(=O)CC[C@@H](N)C(=O)O`: the compound was classed as inactive. The same measure for `CCC(C)c1nccnc1OC` (stereo not given): “inactive”; for `COc1cc(OC)cc(OC)c1`: “inactive”. Next, `CCCCCCCCCCCC(C)=O`: “inactive”; `C=CC(=O)OCCOCCOCC`: “inactive”.

Turning to `CC(C)C[P+](C)(CC(C)C)CC(C)C`, the outcome was inactive.

Take `CCOC(=O)CC`: the compound was called inactive. In the case of `Cc1cc(O)c(Cl)cc1C`, the call was inactive. The same measure for `CC/C=C\CCOC(=O)c1ccccc1`: “inactive”; for `C[C@]12C=CC(=O)C=C1[C@@H](F)C[C@@H]1[C@@H]2[C@@H](O)C[C@@]2(C)[C@H]1CC[C@]2(O)C(=O)CO`: “inactive”.

Consider `N#CC1(N)CCCCC1`, for which the call was inactive. Consider `CC(C)C(C)C`, for which the compound was called inactive.

Consider `C=CC(=O)CC`, for which the compound was called inactive. Regarding `CCCCCCCOC(C)=O`, the call was inactive. The same measure for `N=C(N)N`: “inactive”; for `O=C(O)CCCCCCCCCC(=O)O`: “inactive”. The same measure for `C/C(Cl)=C/CCl`: “inactive”.

On to `O=C(OOC(=O)c1ccccc1)c1ccccc1`, for which the outcome was inactive. Next, `CN(C)c1ccncc1`: “inactive”. Next, `C[Si](C)(C)O[Si](O)(O)O`: “inactive”. Turning to `CNC(C)=O`, the compound was called inactive. The same measure for `CC(C)CC(=O)N[C@H](C(=O)N[C@H](C(=O)N[C@@H](CC(C)C)[C@@H](O)CC(=O)N[C@@H](C)C(=O)N[C@@H](CC(C)C)[C@@H](O)CC(=O)O)C(C)C)C(C)C` (Isovaleryl-VV[Sta]A[Sta]-OH): “inactive”; for `CC(C)(O)CCCC1=CCC(C=O)CC1` (stereo not given): “inactive”; for `C=CCn1cc[n+](C)c1`: “inactive”. For `CC(C)(O)c1ccc(C(C)(C)O)cc1`, the compound was called inactive.

For the compound `CCC(=O)OCCOc1ccccc1`, the compound was classed as inactive.

For the compound `Cc1ccc(Br)cc1`, the compound was called inactive. Consider `CCCCC(CC)CCC(CC(C)C)OS(=O)(=O)O` (stereo not given), for which the result was inactive.

Regarding `CCOC(=O)CC(C(C)=O)C(C)=O`, the call was inactive. In the case of `O=c1c(O)c(O)c1=O`, the compound was called inactive. For `CCOc1ccccc1OCCN[C@H](C)Cc1ccc(OC)c(S(N)(=O)=O)c1`, the compound was classed as inactive. As to `O=C(O)/C=C(\CC(=O)O)C(=O)O`, the call was inactive. Consider `CC[N+](C)(CC)CC`, for which the outcome was inactive.

With `Cc1ccc(S(=O)(=O)NC(=O)NN2CC3CCCC3C2)cc1` (stereo not given), the compound was classed as inactive.

For the compound `CC(C)OCCO`, the compound was called inactive.

These data come from PubChem BioAssay (Tox21).
